PPARg SRC-2 ag – promotes SRC-2 coactivator recruitment by human PPARgamma; P37231; PPARgamma LBD-SRC-2 recruitment, biochemical; activation, % at 8 µM; 200,000 tested, 0.34% active; AID 1032;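 note: 0% = vehicle and 100% = reference agonist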
Target sequence (P37231 whole entry, looked up, the tested form may be a part): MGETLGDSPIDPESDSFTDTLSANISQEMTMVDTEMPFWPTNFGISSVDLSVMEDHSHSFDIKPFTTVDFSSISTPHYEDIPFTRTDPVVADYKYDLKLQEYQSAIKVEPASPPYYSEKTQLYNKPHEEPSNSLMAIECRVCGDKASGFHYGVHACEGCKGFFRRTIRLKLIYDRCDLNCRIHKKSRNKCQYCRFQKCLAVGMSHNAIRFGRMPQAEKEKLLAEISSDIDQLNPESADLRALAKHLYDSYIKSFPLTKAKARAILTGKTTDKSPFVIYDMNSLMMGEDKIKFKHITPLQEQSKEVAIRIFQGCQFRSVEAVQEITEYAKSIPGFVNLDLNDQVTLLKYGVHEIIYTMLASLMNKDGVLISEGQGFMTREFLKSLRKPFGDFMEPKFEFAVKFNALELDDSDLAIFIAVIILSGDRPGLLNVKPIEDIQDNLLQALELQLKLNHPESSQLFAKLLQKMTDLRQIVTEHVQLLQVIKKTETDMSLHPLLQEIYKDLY
PPARg SRC3 recr – agonists of human PPARgamma SRC-3 coactivator recruitment. biochemical PPARgamma/SRC-3 coactivator recruitment assay. activation, % at 8 µM. 200,000 tested, 0.26% active. AID 731; in the data active = activation above about 23%;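 note: 0% = DMSO and 100% = reference agonist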
SRC3 TRFRET art – TR-FRET artefact, counter-screen to PPARgamma/SRC-3 agonist assay | PPARgamma/SRC-3 format; hits give high values | TR-FRET ratio at 8 µM | 99,000 tested, 0.39% active; in the data active = TR-FRET ratio above about 2000
SRC2 TRFRET art – TR-FRET artefact, counter-screen to PPARgamma/SRC-2 agonist assay; hits give high values; TR-FRET ratio at 8 µM; 200,000 tested, 0.4% active; AID 1049; in the data active = TR-FRET ratio above about 2000
PPARg SRC1 recr – PPARgamma-driven SRC-1 recruitment agonism. P37231. PPARgamma-SRC-1 coactivator recruitment biochemical assay. activation, % at 8 µM. 200,000 tested, 0.41% active. AID 631; in the data active = activation above about 19%;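 note: 0% = DMSO and 100% = reference agonist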
SRC1 TRFRET art – TR-FRET artefact, counter-screen to PPARgamma/SRC-1 agonist assay | TR-FRET detection artefact counter-screen, emission ratio; hits give high values | 99,000 tested, 0.34% active | TR-FRET ratio at 8 µM; in the data active = TR-FRET ratio above about 2300
PPARg SRC2 ag – confirmation of agonists of SRC-2 recruitment by human PPARgamma; shares compounds with PPARg SRC3 recr; biochemical SRC-2 recruitment by PPARgamma; activation, % at 8 µM; 790 tested, 52% active;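 note: 0% = vehicle alone and 100% = reference agonist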
PPARg SRC1 ag – human PPARgamma SRC-1 recruitment agonism, confirmation; shares compounds with PPARg SRC3 recr; PPARgamma–SRC-1 coactivator recruitment biochemical assay; activation, % at 8 µM; 790 tested, 43% active; AID 1300; in the data active = activation above about 20%;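 note: 0% = vehicle wells and 100% = reference agonist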
PPARg SRC3 ag – confirmation of agonists of SRC-3 recruitment by human PPARgamma; shares compounds with PPARg SRC3 recr; activation, % at 8 µM; AID 1301; biochemical PPARgamma-SRC-3 coactivator recruitment, agonist mode; 790 tested, 29% active; in the data active = activation above about 24%;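 note: 0% = vehicle wells and 100% = reference agonist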
The depositor's hits bear a star; . = no result shown. Most compounds without a hit are left out; they make up all but 0.9% or so of the library. Cut-off read from the data, not from the text of the source, unless noted: active = activation above about 22%; inactive = the rest.

SMILES	PPARg SRC-2 ag	PPARg SRC3 recr	SRC3 TRFRET art	SRC2 TRFRET art	PPARg SRC1 recr	SRC1 TRFRET art	others
COC(=O)c1c(N)n(Cc2ccc(OC)cc2)c2nc3ccccc3nc12	2	2	1451	1618	20	2577*
O=P(NCc1ccccc1)(Oc1ccccc1)Oc1ccccc1	-1	0	1582	1433	-5	1841
Cn1c(=O)c2c(nc(N/N=C/c3c(O)n(-c4ccccc4)c(=S)[nH]c3=O)n2C)n(C)c1=O	6	-1	1645	1558	2	1913
COc1ccc(-c2cc(=Nc3ccccc3)c3cc(C)ccc3o2)cc1	3	-6	1387	1332	15	2615*
COc1ccc(C(=O)C23CN4CN(CN(C4)C2)C3)cc1	3	-6	1554	1613	-6	1575
Cc1c2ccncc2c(C)c2c1[nH]c1ccccc12	8	6	1767	1611	27*	2068
C=CCn1c(O)c(C=Nc2ccc(N(CC)CC)cc2)c(=O)[nH]c1=O	18	26*	.	1780	8	.	PPARg SRC2 ag=9;PPARg SRC1 ag=10;PPARg SRC3 ag=8
COc1ccc(CCn2c(O)c(C=NCCCO)c(=O)[nH]c2=O)cc1OC	-9	2	.	1622	-2	.
Cc1nc2ccccc2c(=O)n1-c1cc(F)ccc1F	0	2	1489	1464	-3	1919
Cc1cccc(NP(=O)(Oc2ccccc2F)Oc2ccccc2F)c1C	-4	2	1742	1715	7	2320*

Screening data: PubChem, The Scripps Research Institute Molecular Screening Center
